Common to all, as to assay: NCI-60 one-dose screen, 48 h (100 = growth as untreated, 0 = no growth, -100 = all killed)
The test system of one assay is NCI-H226 lung. The following applies: 10 µM.
The subject of another assay is NCI-H322M lung. The following applies: 10 µM unless noted.
A further assay has as its system HOP-62 NSCLC. Conditions: 10 µM unless noted.
The test system of another assay is NCI-H460 lung. The following applies: 10 µM unless noted.
The subject of another assay is HOP-92 NSCLC. The following applies: 10 µM unless noted.
Another assay deals with A549/ATCC NSCLC. Conditions: 10 µM unless noted.
A further assay relates to 786-0 renal. The following applies: 10 µM unless noted.
The subject of a further assay is COLO 205 colon. The following applies: 10 µM unless noted.
A further assay relates to NCI-H522 lung. Conditions: 10 µM.

The panel holds about 83,000 compounds, 20% with a hit somewhere; the sample as a whole holds those more often.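 The test compound was applied at a single concentration to cells in 96-well plates for 48 hours, and percent growth was recorded.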 Values without a mark were called inactive. The source made the active and inactive calls. Rule for the calls: active = growth percent below 10; inactive = the rest.

For `Cc1ccc2c(c1)c(Sc1ccc(C(=O)NO)cc1)c1n2CN(C)CC1`, the growth with NCI-H226 lung is -0.932% (active); with NCI-H322M lung, 31.1%; in the assay with HOP-62 NSCLC it was 33.7%; in the assay with NCI-H460 lung, 7.16% (active); in the assay on HOP-92 NSCLC, 27.9%; in the assay on A549/ATCC NSCLC, 1.5% (active). For the same compound, the growth with 786-0 renal was 37.7%; in the assay with COLO 205 colon, 14.1%.
As for `O=C(CCCCCCC(=O)Nc1ccc2c(c1)/C(=C/c1ccc[nH]1)C(=O)N2)NO`, the growth was 27.6% in the assay on NCI-H226 lung; 15.1% in the assay on NCI-H322M lung; 14% in the assay on HOP-62 NSCLC; -19.7% (active) with HOP-92 NSCLC; 14.8% with NCI-H522 lung; 34.9% in the assay with A549/ATCC NSCLC. The growth in the assay on 786-0 renal is 26.2%; in the assay with COLO 205 colon it was -58.6% (active).
For the compound `NC(=O)c1cc(Cl)ccc1NC(=O)COc1ccccc1`, the growth in the assay with NCI-H226 lung is 90.5%; in the assay with NCI-H322M lung, 46.7%; in the assay with HOP-62 NSCLC, 46.7%; in the assay on NCI-H460 lung, 29.6%; in the assay with NCI-H522 lung, 44.2%; with A549/ATCC NSCLC, 52.8%. Further, the figures for the growth in the assay with 786-0 renal and in the assay with COLO 205 colon were 60.1% and 25.4%, respectively.
As to `Cc1ccc(C)c2c1sc1nc3nc4sc5ccccc5n4c(=N)c3c(=O)n12`, the growth in the assay with NCI-H226 lung is 115%; in the assay on NCI-H322M lung, 120%; with HOP-62 NSCLC it was 97.3%; with NCI-H460 lung it was 95.5%; in the assay with HOP-92 NSCLC, 72.3%; in the assay with NCI-H522 lung, 116%. Further, the growth is 111% in the assay with A549/ATCC NSCLC, 100% in the assay on 786-0 renal and 109% with COLO 205 colon.
For `COC(=O)CCC(=O)c1ccccc1`, the growth in the assay on NCI-H226 lung was 115%; with NCI-H322M lung it was 119%; in the assay on HOP-62 NSCLC, 116%; in the assay with NCI-H460 lung, 106%; in the assay on NCI-H522 lung, 106%; in the assay on A549/ATCC NSCLC it was 95.4%. Also, the growth in the assay with 786-0 renal was 94.7%; with COLO 205 colon, 115%.
Regarding `COc1cc(C(F)(F)F)ccc1-c1cc(-c2ccc(F)cc2)n[nH]1`, the growth is 81.1% with NCI-H226 lung; 90.6% in the assay with NCI-H322M lung; 97.8% with HOP-62 NSCLC; 91.6% in the assay with NCI-H460 lung; 96.1% with HOP-92 NSCLC; 64.9% with A549/ATCC NSCLC. Also, the growth with 786-0 renal was 99.9%.
For the compound `COc1cc(/C=C/C(=O)C2=C(/C=C/c3ccc(O)c(OC)c3)NC(=O)NC2c2ccc(O)c(OC)c2)ccc1O` (stereo not drawn), the growth was 91.8% with NCI-H226 lung; 102% in the assay with NCI-H322M lung; 123% in the assay on HOP-62 NSCLC; 89.1% in the assay with NCI-H460 lung; 88.9% in the assay on HOP-92 NSCLC; 78.9% with A549/ATCC NSCLC. In addition, the growth with 786-0 renal is 100%.
In the case of `COc1cc(NC(=O)COc2ccccc2)c(C(N)=O)cc1OC`, the growth is 76.5% with NCI-H226 lung; 40.1% in the assay on NCI-H322M lung; 30.5% in the assay with HOP-62 NSCLC; 7.91% (active) with NCI-H460 lung; -9.94% (active) in the assay with NCI-H522 lung; 20.5% with A549/ATCC NSCLC. Further, the growth in the assay with 786-0 renal is 44.4%; in the assay with COLO 205 colon, 8.28% (active).
Regarding `O=C1C(Cl)=C(NCCCN2CCOCC2)C(=O)c2ccccc21`, the growth with NCI-H226 lung was 107%; in the assay with NCI-H322M lung, 98.5%; with HOP-62 NSCLC it was 120%; in the assay with NCI-H460 lung, 99.2%; in the assay with HOP-92 NSCLC, 106%; in the assay with NCI-H522 lung, 89.9%. In addition, the growth in the assay on A549/ATCC NSCLC is 98.8%; with 786-0 renal it was 113%; in the assay on COLO 205 colon, 86.9%.
Regarding `COc1ccc2c(c1)c(=O)oc1c(C)c(OCC(C)=O)ccc12`, the growth in the assay with NCI-H226 lung was 104%; in the assay on NCI-H322M lung it was 105%; in the assay on HOP-62 NSCLC, 118%; in the assay with NCI-H460 lung, 103%; with NCI-H522 lung it was 89.7%; with A549/ATCC NSCLC, 85.1%. Moreover, the results for the growth in the assay with 786-0 renal and with COLO 205 colon were 101% and 128%, respectively.
With `CCSc1nnc2c3cc(Br)ccc3n(C)c2n1`, the growth in the assay on NCI-H226 lung is 93.6%; with NCI-H322M lung, 101%; in the assay on HOP-62 NSCLC it was 82.7%; in the assay on NCI-H460 lung, 102%; in the assay with NCI-H522 lung it was 99.5%; in the assay with A549/ATCC NSCLC it was 102%. Moreover, the growth with 786-0 renal and in the assay on COLO 205 colon was 102% throughout.
For the compound `CCCCNNC(=O)c1ccc(Br)cc1`, the growth in the assay on NCI-H226 lung was 62.5%; with NCI-H322M lung, 59.3%; with HOP-62 NSCLC it was 55.5%; with NCI-H460 lung, 50.1%; with A549/ATCC NSCLC, 57.6%; in the assay on 786-0 renal, 79%. In addition, in the assay on COLO 205 colon, the growth is 46.1%.
For the compound `Clc1ccc(C2=NN(c3ccccc3)[C@H](c3cn(-c4ccccc4)nc3-c3ccccc3)C2)cc1`, the growth in the assay on NCI-H226 lung was 96.1%; with NCI-H322M lung, 101%; with HOP-62 NSCLC it was 108%; in the assay on NCI-H460 lung it was 108%; in the assay on NCI-H522 lung, 91.5%; in the assay with A549/ATCC NSCLC it was 97.8%. Besides, the growth with 786-0 renal is 103%; in the assay with COLO 205 colon it was 114%.
As to `COc1ccc(NC(=O)COc2ccccc2)c(C(N)=O)c1`, the growth in the assay with NCI-H226 lung was 71.6%; in the assay on NCI-H322M lung, 59.3%; in the assay on HOP-62 NSCLC it was 20.3%; in the assay on NCI-H460 lung, 11.2%; in the assay on NCI-H522 lung, 6.28% (active); in the assay on A549/ATCC NSCLC, 24.8%. The growth is 35.2% in the assay on 786-0 renal and -12.1% (active) in the assay with COLO 205 colon.
For the compound `O=C1/C(=C/c2ccc(F)cc2)CN(Cc2cn(CCNc3ccnc4cc(Cl)ccc34)nn2)C/C1=C\c1ccc(F)cc1`, the growth in the assay with NCI-H226 lung was -62.3% (active); with NCI-H322M lung, -0.345% (active); in the assay on HOP-62 NSCLC, -55.3% (active); in the assay on NCI-H460 lung it was -42.8% (active); in the assay on HOP-92 NSCLC, -50.5% (active); with NCI-H522 lung, -75.4% (active). For the same compound, the growth was -31.3% (active) in the assay with A549/ATCC NSCLC, -66.2% (active) in the assay with 786-0 renal and -53.4% (active) in the assay with COLO 205 colon.
`Cn1c2ccccc2c2nn(C(=O)c3ccccc3)c(=O)nc21`: the growth in the assay with NCI-H226 lung is 96.2%; in the assay on NCI-H322M lung, 99.6%; in the assay on HOP-62 NSCLC it was 115%; with NCI-H460 lung it was 105%; with NCI-H522 lung, 99%; with A549/ATCC NSCLC, 116%. The growth with 786-0 renal was 107%; in the assay on COLO 205 colon, 118%.

(Values after PubChem BioAssay (NCI).)
